From PubChem BioAssay (NCI) come the findings set out here.

Test in all cases: NCI-60 one-dose screen, 48 h (100 = growth as untreated, 0 = no growth, -100 = all killed)
Settings in all cases: 10 µM unless noted

For experiment [1], the system named is NCI-H23 lung.
Experiment [2] deals with NCI-H226 lung.
For experiment [3], the system named is NCI-H322M lung.
Experiment [4] deals with HOP-62 NSCLC.
For experiment [5], the system named is NCI-H460 lung.
Experiment [6] relates to HOP-92 NSCLC.
The subject of experiment [7] is NCI-H522 lung.
Experiment [8] concerns A549/ATCC NSCLC.
For experiment [9], the system named is 786-0 renal.
In experiment [10] the test system is COLO 205 colon.
For experiment [11], the system named is DU-145 prostate.
For experiment [12], the system named is K-562 leukemia.
The subject of experiment [13] is MALME-3M melanoma.
Experiment [14] concerns MDA-MB-231 breast.
Experiment [15] relates to RXF 393 renal.
Experiment [16] concerns SF-268 CNS.
The subject of experiment [17] is SF-295 CNS.
The subject of experiment [18] is SF-539 CNS.
In experiment [19] the test system is UACC-257 melanoma.
For experiment [20], the system named is M14 melanoma.

Each structure is given as a SMILES string. The panel holds about 83,000 compounds, 20% with a hit somewhere; the sample as a whole holds those more often.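 Cell lines were cultured in 96-well plates, exposed to a single compound concentration, and assessed for percent growth 48 hours later.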 A number with no mark means an inactive call. Active and inactive are the calls of the source. How the source made its calls: active means growth percent below 10; inactive means the rest.

Take `CCCCC[C@H]1CC=C2C(=O)C(Cl)=C[C@@H]2CC=CCCCC(=O)O[C@@H](CCCCC)CC=C2C(=O)C(Cl)=C[C@@H]2CC=CCCCC(=O)O[C@@H](CCCCC)CC=C2C(=O)C(Cl)=C[C@@H]2CC=CCCCC(=O)O1`: the growth in experiment [1] is 58.4% [8 µM]; in experiment [2], 115% [8 µM]; in experiment [3], 96.2% [8 µM]; in experiment [4], 89.8% [8 µM]; in experiment [5], 91% [8 µM]; in [6], 130% [8 µM]. Also, the growth in experiment [7] is 25.1% [8 µM]; in experiment [8], 90.6% [8 µM]; in [9], 103% [8 µM]; in [10], 70.8% [8 µM]; in experiment [11], 59.9% [8 µM]; in [12], 27.7% [8 µM]. Moreover, the growth in experiment [13] was 105% [8 µM]; in experiment [14] it was 53.1% [8 µM]; in experiment [15], 79.2% [8 µM]; in experiment [16], 73.1% [8 µM]; in experiment [17] it was 106% [8 µM]; in experiment [18] it was 88% [8 µM]. In addition, the growth in experiment [19] was 76.3% [8 µM]; in [20], 48.2% [8 µM].
`COC(=O)C(Cc1ccccc1)n1cc(COc2nc(Cl)nc(Nc3ccc(Cl)cc3)n2)nn1` (stereo not given): the growth in experiment [1] was 92.5%; in [2], 99.8%; in experiment [3], 95.3%; in experiment [4], 95%; in experiment [5], 101%; in [6] it was 105%. The growth in experiment [7] was 88.2%; in experiment [8], 102%; in experiment [9], 98.9%; in experiment [10], 117%; in experiment [11], 81.5%; in experiment [12], 90.6%. For the same compound, the growth in experiment [13] is 89.4%; in [14] it was 94%; in [15] it was 101%; in [16] it was 97.8%; in experiment [17], 101%; in experiment [18] it was 97.4%. The growth was 94.7% in experiment [19] and 91.5% in experiment [20].
Turning to `O=C(Nc1ccc(/C=C2\SC(=O)N(Cc3ccc(OC(F)(F)F)cc3)C2=O)cc1)c1ccc(Cl)c([N+](=O)[O-])c1`, the growth in experiment [1] is 80.8%; in experiment [2] it was 83.4%; in [3] it was 42.7%; in experiment [4], 57.8%; in [5] it was 94.6%; in [6] it was 86.4%. In addition, the growth was 83% in experiment [7]; 85% in [8]; 99.6% in [9]; 55.1% in experiment [10]; 72.7% in experiment [11]; 46.4% in experiment [12]. Also, the growth in [13] was 98.4%; in experiment [14], 53.2%; in [15], 83.5%; in experiment [16], 62.7%; in [17], 96.1%; in experiment [18], 77.2%. Moreover, the growth in experiment [19] is 80.1%; in experiment [20] it was 104%.
In the case of `COc1cc(OC)c2c(c1)c1nc3cc(C)c(C)cc3nc1n2CCN(C)C`, the growth in [1] was 91.3%; in [2], 90.5%; in experiment [3], 87.1%; in experiment [4], 79.4%; in experiment [5] it was 84.8%; in experiment [6] it was 81.7%. Further, the growth in experiment [7] was 79.2%; in experiment [8], 80.4%; in experiment [9], 83.9%; in experiment [10], 74.9%; in experiment [11], 90.2%; in experiment [12] it was 78.3%. Further, the growth in experiment [13] is 80.9%; in experiment [14], 79.5%; in experiment [15] it was 96.2%; in experiment [16], 93.7%; in experiment [17] it was 90.2%; in [18] it was 86%. Besides, the growth in experiment [19] was 94.9%; in experiment [20], 84.2%.
Consider `Fc1ccc2c(c1)c(-c1nc(-c3c[nH]c4ncccc34)cs1)cn2CCCN1CCCCC1`, for which the growth was 84.9% in experiment [1]; 80% in experiment [2]; 80.6% in [3]; 65.3% in experiment [4]; 13% in [5]; 45.4% in [6]. In addition, the growth is 94.3% in [7]; 65.7% in [8]; 61.9% in experiment [9]; -73.1% (active) in experiment [10]; 66.7% in experiment [11]; -58.8% (active) in [12]. For the same compound, the growth is 49.8% in experiment [13]; 55.3% in experiment [14]; 69.4% in experiment [15]; 66.6% in [16]; 93.2% in experiment [17]; 61.4% in experiment [18]. The growth is 100% in experiment [19] and -81% (active) in [20].
As to `COc1ccc2c(c1)c(-c1nc(-c3c[nH]c4ncccc34)cs1)cn2CCCN1CCCCC1`, the growth in experiment [1] is 73.1%; in experiment [2], 70.8%; in experiment [3], 56.4%; in [4] it was 37.4%; in experiment [5], 5.78% (active); in experiment [6] it was 24.9%. In addition, the growth in experiment [7] is 67.6%; in experiment [8] it was 41.3%; in experiment [9] it was -75.1% (active); in experiment [10], -74.9% (active); in experiment [11] it was 46.1%; in [12], -58.8% (active). Besides, the growth in experiment [13] was -70.9% (active); in [14], 29.3%; in experiment [15] it was 35.9%; in experiment [16], 52.7%; in experiment [17], 68.2%; in experiment [18], -63.6% (active). The growth in experiment [19] was 71.8%; in experiment [20], -84.1% (active).
Take `Fc1ccc(Nc2nnc(-c3ccc(Cl)cc3)o2)cc1`: the growth in experiment [1] was 95%; in experiment [2], 93.8%; in experiment [3], 103%; in experiment [4] it was 89.5%; in experiment [5], 105%; in [6] it was 95.5%. Also, the growth in experiment [7] was 74%; in experiment [8], 81.3%; in experiment [9], 104%; in [10], 94.2%; in [11] it was 107%; in experiment [12] it was 70.6%. Further, the growth in experiment [13] was 95.6%; in experiment [14], 85.9%; in experiment [15], 100%; in experiment [16], 99.3%; in [17], 102%; in [18] it was 103%. For the same compound, the growth in [19] is 88.9%; in experiment [20], 95.4%.
In the case of `CCN1CCN(C(=O)[C@]23CCC(C)(C)C[C@@H]2C2=CC[C@@H]4[C@@]5(C)C/C(=C/c6ccncc6)C(=O)C(C)(C)[C@@H]5CC[C@@]4(C)[C@]2(C)CC3)CC1`, the growth was -7.07% (active) in [1]; -42.8% (active) in experiment [2]; 27% in [3]; -66.9% (active) in experiment [4]; -64.7% (active) in experiment [5]; -11% (active) in experiment [6]. The growth in experiment [7] is -59% (active); in experiment [8], 4.33% (active); in experiment [9] it was -73.6% (active); in [10] it was -15.3% (active); in experiment [11], -16.9% (active); in experiment [12], -13.1% (active). Besides, the growth in [13] was -87.9% (active); in experiment [14], -59.9% (active); in experiment [15] it was -93.3% (active); in experiment [16], 14.8%; in experiment [17], -55.9% (active); in [18] it was -96.4% (active). Besides, the growth is -2.01% (active) in experiment [19] and -76% (active) in experiment [20].
